Data: PubChem BioAssay AID720597 (Broad Institute, 2013)
Results with a measured potency or affinity are listed apart. Calls of active or inactive are those of the source.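 Rule for the calls: active = fitted half-maximal dose no more than twice the top valid tested dose, for compounds that lower signal; inconclusive = fit invalid, or curve flat with activity between -70 and -30; inactive = potency past limit, curve flat within ±30, or signal increasing.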

What follows are compounds tested against NAD-dependent protein deacylase sirtuin-5, mitochondrial (Homo sapiens) (UniProt Q9NXA8) (assay: SIRT5 deacylase inhibitors, dose response, biochemical, fluorescence imaging, cherry-pick, set 6 (AID 720597;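 note: lower AMC signal can also come from blocking the trypsin step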)). Conditions: Purified SirT5, succinyl-peptide-AMC/trypsin fluorescence; series mostly up to 15 µM.
Sequence of NAD-dependent protein deacylase sirtuin-5, mitochondrial (Homo sapiens) (Q9NXA8 whole entry, looked up): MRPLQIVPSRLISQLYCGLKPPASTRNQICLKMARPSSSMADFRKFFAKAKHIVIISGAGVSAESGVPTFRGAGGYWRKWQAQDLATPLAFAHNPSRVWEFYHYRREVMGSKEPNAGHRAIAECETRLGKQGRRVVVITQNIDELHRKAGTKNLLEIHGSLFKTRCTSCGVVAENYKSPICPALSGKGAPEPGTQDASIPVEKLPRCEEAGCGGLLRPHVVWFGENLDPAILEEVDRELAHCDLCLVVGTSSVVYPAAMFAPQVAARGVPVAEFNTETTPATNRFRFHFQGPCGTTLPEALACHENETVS

Compound	outcome
COc1cccc(S(=O)(=O)N(C)C[C@H]2Oc3cc(C4=CCCC4)ccc3S(=O)(=O)N([C@@H](C)CO)C[C@H]2C)c1	inactive
C[C@@H]1CN([C@H](C)CO)C(=O)c2cc(C#CCN(C)C)cnc2O[C@H]1CN(C)Cc1ccncc1	inactive
O=C(c1cccnc1)N1CCCCN2[C@H](CO)[C@@H](c3ccc(C#Cc4ccccn4)cc3)[C@@H]2C1	inactive
C[C@@H]1CCCCO[C@@H](CN(C)CC2CCCCC2)[C@H](C)CN([C@H](C)CO)C(=O)c2cc(NC(=O)CCCCCC(=O)Nc3ccccc3N)ccc2O1	inactive
COc1ccc(S(=O)(=O)N(C)C[C@H]2OCCCC[C@@H](C)Oc3ccc(NS(=O)(=O)c4ccc(C)cc4)cc3C(=O)N([C@@H](C)CO)C[C@H]2C)cc1	inactive
Cc1cccc(S(=O)(=O)N2CCCCN3[C@H](CO)[C@@H](c4ccc(-c5ccccc5)cc4)[C@H]3C2)c1	inactive
CC(C)C#Cc1cnc2c(c1)C(=O)N([C@@H](C)CO)C[C@@H](C)[C@H](CN(C)C(=O)CN1CCOCC1)O2	inactive
C[C@H]1CN([C@@H](C)CO)S(=O)(=O)c2ccc(-c3cccc(F)c3)cc2O[C@H]1CN(C)S(=O)(=O)c1ccc(F)cc1	inactive
C[C@H]1CN([C@@H](C)CO)C(=O)Cc2cc(NS(=O)(=O)c3ccc(Cl)cc3)ccc2O[C@@H]1CN(C)Cc1ccc(Oc2ccccc2)cc1	inactive
Cc1noc(C)c1NC(=O)N(C)C[C@H]1OCCCC[C@@H](C)Oc2ccc(NS(=O)(=O)c3c(C)noc3C)cc2C(=O)N([C@H](C)CO)C[C@@H]1C	inactive
C[C@@H]1CN([C@@H](C)CO)C(=O)c2cccc(NC(=O)c3ccncc3)c2O[C@@H]1CN(C)S(C)(=O)=O	inactive
O=C(N[C@H]1C=C[C@H](CC(=O)N2CCOCC2)O[C@H]1CO)c1ccccn1	inactive
